# Data reported in PubChem BioAssay AID1259343 (VanderVen Lab, College of Veterinary Medicine, Cornell …, 2017).
# The campaign covered roughly 6,200 compounds. About 2,900 (47%) were called active. The set was probably picked from earlier hits. Some of the results follow. A number with no mark means an inactive call. Cut-off read from the data, not from the text of the source: active = inhibition above about 50%; inactive = the rest.
# Test: Mycobacterium tuberculosis growth inhibition, primary screen (AID 1259343)
# Conditions: inhibition: at 10 µM, active compounds read high; outcome: 10 uM
row,Structure (SMILES),inhibition
1,Fc1ccccc1-c1noc2nc(NC3CC3)ccc12,70.5% (active)
2,c1ccc2c(c1)CN1CCCC1=N2,101% (active)
3,C=C=C/C=C/C=C\Oc1ccc(CO)cc1O/C=C\C=C\C=C=C,88.7% (active)
4,c1cc2cc(CNc3nc(NCC4CC4)nc4ccsc34)ccc2o1,76.9% (active)
5,Cc1ccccc1-c1cnnc(N2CCCC(COc3ccccc3F)C2)n1 (stereo not given),-23.4%
6,CN(Cc1nc(COc2ccccc2)no1)CC1CCOCC1,29.5%
7,Cc1ccccc1-n1cc(CN(C)Cc2nc(-c3ccccc3)no2)cn1,86% (active)
8,COc1ccc(-c2nc(CN3CCN(c4nc5ccccc5s4)CC3)c(C)o2)c(OC)c1,15.8%
9,CCN1CCc2nc3ccccc3c(C(=O)NCc3ccc(OC)cc3)c2C1,-11%
10,CCc1sc(-c2nnc(-c3cccc(OC)c3)o2)cc1C,52.4% (active)
11,CCCC(C)(C)NC(=O)c1nnn(-c2ccc(F)cc2)c1C,16.4%
12,CN(Cc1ccc(Br)s1)C(=O)c1ccccc1O,89.5% (active)
13,COc1ccc(Cl)c(NS(=O)(=O)c2cnc(Cl)n2C)c1,25.9%
14,O=C(Nn1cc([N+](=O)[O-])cn1)c1cccc(COc2ccc(Br)cc2)c1,78.8% (active)
15,Cc1ccc(NC(=O)CCn2nc3ccccn3c2=O)cc1F,57.8% (active)
16,NC(=O)C1CCN(CC(=O)Nc2oc3ccccc3c(=O)c2-c2ccccc2)CC1,12.8%
17,OCCc1ccc(-c2noc(C3CCC3)n2)cc1,40.7%
18,C=CCC(=O)N1CCC(C(=O)Nc2ccc(-c3cccc(C)c3)cc2)CC1,91.9% (active)
19,Cc1cc(C)cc(NC(=O)c2ncn(-c3ccccc3C)n2)c1,77.4% (active)
20,O=C(c1ccc2ccccc2c1)C1CCCN(S(=O)(=O)Cc2ccccc2)C1 (stereo not given),23.8%
21,c1ccc(CSc2nn3cc(-c4ccccc4)nc3s2)cc1,16.3%
22,O=C(Nc1ccc2c(c1)CN(C(=O)CCCc1cccs1)CC2)c1ccccn1,54.1% (active)
23,OC1(c2cccs2)C[N+]2=C(SCC2)N1c1ccccc1 (stereo not given),-3.48%
24,CCOc1ccccc1CNC(=O)c1ccc(-c2cc(-c3ccc(Cl)cc3Cl)[nH]n2)cc1,31.1%
25,COCCN=c1scc(-c2ccc(Br)cc2)n1N=Cc1ccc(F)cc1,40.8%
26,Cc1cc(Br)c(NC(=O)CN(C)Cc2nc3ccccc3s2)c(Br)c1,84.4% (active)
27,O=S(=O)(Nc1c(F)cccc1F)c1c(Cl)cccc1Cl,78.8% (active)

row,Structure (SMILES),inhibition
1,CN[C@@H]1C[C@@H](c2ccc(Cl)c(Cl)c2)c2ccccc21,48%
2,C=CCN(Cc1ccc(Cl)s1)C(=O)CSc1nnc(-c2ccc(C)cc2)o1,21.2%
3,CCOc1cc(S(=O)(=O)N2CCCCC2CC)ccc1Br (stereo not given),-6.56%
4,COc1ccc(C2(C(=O)Nc3nc(C)c(C)s3)CCCCC2)cc1,91.6% (active)
5,CCc1[nH]n(-c2ccc(Cl)c(Cl)c2)c(=O)c1C1=C(N(C)C2CCCCC2)C(=O)N(c2ccccc2F)C1=O,65.4% (active)
6,CC(C)COc1ccc(NC(=O)C2CC2c2cnn(C)c2)cc1Cl (stereo not given),-6.2%
7,Brc1ccc2nc(NCc3ccccn3)nc(-c3ccccc3)c2c1,1.6%
8,COc1cccc(OCc2nc(-c3ccc(Br)o3)no2)c1,93.8% (active)
9,COc1cccc(-c2ccc(NC(=O)C3CCCN(C(=O)c4ccoc4)C3)cc2)c1 (stereo not given),inactive
10,Nc1cc(S(=O)(=O)Nc2ccc(Cl)cc2)ccc1Cl,89.1% (active)
11,O=C(CC1CCCC1)Nc1ccc(S(=O)(=O)C(F)F)cc1,11.8%
12,CCCCc1nnc(-c2cc3ccccc3[nH]2)o1,18.4%
13,O=c1oc2ccccc2c(O)c1C(c1cncs1)c1c(O)c2ccccc2oc1=O,-17.6%
14,CC(=O)c1cc(CN2CCCC(C(=O)Nc3ccc(-c4cscn4)cc3)C2)cs1 (stereo not given),70.9% (active)
15,Cc1ccc(-c2cc(CNCc3ccco3)no2)c(C)c1,27.2%
16,N#Cc1ccc(NCc2cc(Br)ccc2F)cc1,88.5% (active)
17,CCCCCCC(=O)NN=Cc1ccc([N+](=O)[O-])cc1,77.5% (active)
18,Nc1ccc2nc(SCc3ccc(F)cc3)sc2c1,16.7%
19,FC(F)(F)c1ccc2c(c1)Oc1sc(Cl)cc1NC2=S,92% (active)
20,FC(F)(F)c1nc(Nc2ccc3c(c2)OCCCO3)c2ccccc2n1,100% (active)
21,COc1ccc(-c2coc3c(O)c(OC)ccc3c2=O)cc1,67% (active)
22,Cc1cc(C(=S)N=P(N(C)C)(N(C)C)N(C)C)c(C)n1-c1ccccc1,98.9% (active)
23,CN1CC(=O)N(CCCC(=O)Nc2ccc(OCc3ccccc3)cc2)C1=O,93.5% (active)
24,Cc1cc(C)c(CNC(=O)c2ccc3ccccc3n2)c(=O)[nH]1,70.6% (active)
25,Clc1cccc(CSc2ncnc3c2nnn3Cc2ccccc2)c1,-28%
26,O=c1cc(CSc2cccc[n+]2[O-])c2c(ccc3ccccc32)o1,102% (active)
27,CCOc1ccc(N2C(=O)C3N=NN(Cc4cc(C(=O)OC)ccc4OC)C3C2=O)cc1 (stereo not given),-31.4%

row,Structure (SMILES),inhibition
1,O=C(NN=Cc1ccc(O)cc1)c1cc(C23CC4CC(CC(C4)C2)C3)[nH]n1,16.7%
2,COc1ccc(F)cc1-c1csc(-c2ccc(NC(=O)C3CC3)cc2)n1,71.9% (active)
3,COC(=O)N1CCc2onc(-c3ccc(-c4ccccc4)cc3)c2C1,25.7%
4,CC(C)(C)c1ccc(OCc2ccc(C(=O)OCC#N)cc2)cc1,-2.26%
5,Cc1ccccc1C(=O)Nc1cc(-c2ccco2)nn1-c1nc(C)c(C)c(=O)[nH]1,-10.1%
6,O=C(NCC1CCCO1)c1ccc(Br)o1 (stereo not given),83.8% (active)
7,N#CC(O[C@@H]1O[C@H](CO[C@@H]2O[C@H](CO)[C@@H](O)[C@H](O)[C@H]2O)[C@@H](O)[C@H](O)[C@H]1O)c1ccccc1 (stereo not given in full),-0.91%
8,CC(=O)CCc1ccc(OCCCOc2ccc(Cl)c3cccnc23)cc1,69.7% (active)
9,Cc1nn(CC(C)C)c2sc(C(=O)NCC3CC3)cc12,3.65%
10,CCOC(=O)c1c(C)nn(-c2ccc(C(=O)NC3CCC(C)CC3)cc2)c1C (stereo not given),38.6%
11,O=C(NNC(=O)C1COc2ccccc2O1)c1cccc(C(F)(F)F)c1 (stereo not given),-52.4%
12,COc1ccc(NC(=O)c2ccc3c(c2)CCCC3)cn1,97.6% (active)
13,CC(C)c1ccc2c(c1)CCC1C(C)(C(N)=O)CCCC21C (stereo not given),64.3% (active)
14,OCC1(Cc2cccc(Cl)c2)CCCN(Cc2nc(-c3ccc(F)cc3)cs2)C1 (stereo not given),inactive
15,Cc1cc(C)c(C(O)c2ncc(-c3cccc4ccccc34)[nH]2)c(C)c1 (stereo not given),78.9% (active)
16,N#Cc1ccc(C=Nn2c(-c3ccc(F)cc3)csc2=Nc2cccnc2)cc1,97.7% (active)
17,CS(=O)(=O)c1ccc([C@@H](O)[C@@H](CO)NC(=O)C(Cl)Cl)cc1,44.5%
18,CC1CC(C)CN(C(=O)c2cc3c(s2)CCC3)C1 (stereo not given),8.3%
19,O=C(O)CCC1NCC2CC1CN1CCCCC21 (stereo not given),1.66%
20,COc1ccc(N2CN=C3SCC(=O)N3C2)cc1,95.9% (active)
21,CN(C)C(=O)On1nnc2ccccc21,26.9%
22,Cc1nc2ccccn2c1C(=O)OCc1cc(-c2ccco2)on1,33.3%
23,Cc1cc(NC(=O)c2cccc([N+](=O)[O-])c2C)n(-c2nc(C)c(C)c(=O)[nH]2)n1,98.3% (active)
24,Cc1ccc(CNC(=O)N(C)Cc2cccs2)cc1F,74.8% (active)
25,Nc1ccc(F)cc1-c1nc(CCOc2ccccc2)no1,74.1% (active)
26,Cc1cc(OCC2CN(C(=O)COc3ccccc3C)CCO2)ccc1Cl (stereo not given),50.9% (active)
27,Oc1ccc(-c2ccc(I)cc2)cc1,20.3%

row,Structure (SMILES),inhibition
1,Cc1cc(N2CCCC2)ccc1NC(=O)CCl,1.87%
2,OCCC#Cc1ccc(CN2CCCC(Nc3ccccc3)C2)cc1 (stereo not given),70.9% (active)
3,Cc1cccc(C(=O)Nc2cc(C3CC3)nn2-c2nc(C)c(C)c(=O)[nH]2)c1,99.3% (active)
4,Clc1ccc(Cn2ncc3c(N4CCN(c5cccc(Cl)c5)CC4)ncnc32)cc1,14.4%
5,C=CCn1c(SCCC#N)nc2sc3c(c2c1=O)CCCC3,80.7% (active)
6,COCc1ccc(C(=O)NC2C3CC4CC(C3)CC2C4)cc1 (stereo not given),75.8% (active)
7,O=C(Cc1cc(-c2cc3ccccc3o2)on1)Nc1ccon1,18.9%
8,CCC(Sc1ncnc2c1nnn2-c1ccc(OC)cc1)C(=O)OC (stereo not given),-33.3%
9,Clc1ccc(Cn2ccnc2CNc2ccccc2)c(Cl)c1,28.2%
10,Cc1ccn2c(=O)nc(SCc3cccc(Cl)c3)nc2c1,86.3% (active)
11,O=C(/C=C(\O)c1ccccc1)c1ccccc1O,100% (active)
12,COC(=O)C1=C(O)C(C(=O)OC)C(c2cccs2)C(C#N)(C#N)C1c1cccs1 (stereo not given),4.02%
13,O=S(=O)(Nc1ccc(F)c(Cl)c1)c1ccc(Br)s1,24.5%
14,NC(=S)NN=Cc1ccc(Cl)cc1Cl,86% (active)
15,CN=c1scc(-c2ccccc2Br)n1N=Cc1cccc(O)c1,28.8%
16,COc1ccc(OCCN2C(=O)CN(/C=C/c3ccccc3)C2=O)cc1,-5.21%
17,CC(N=c1ccccn1C(=O)Nc1ccc(Cl)c(Cl)c1)c1ccco1 (stereo not given),-3.96%
18,COc1ccc(-c2cn3c(C(=O)Nc4nccs4)csc3n2)cc1,10.8%
19,CSc1nnc(SCc2cc(C)no2)s1,27.2%
20,O=C(O)c1c[nH]c2c(Cl)c(Cl)ccc2c1=O,81.6% (active)
21,CCCCS(=O)(=O)NCC1CCCCC1,25.9%
22,CN=c1scc(-c2ccc(F)cc2)n1N=Cc1cccc(Br)c1,70.2% (active)
23,CN(Cc1nc2scc(-c3ccco3)c2c(=O)[nH]1)C1CCCCC1,-6.13%
24,Cc1cc(C)cc(Nc2ncc([N+](=O)[O-])cc2[N+](=O)[O-])c1,92.8% (active)
